Screens (PubChem BioAssay)
Nrf2 inh = Nrf2 pathway inhibition. A549 ARE-Fluc reporter, luciferase luminescence, 18-24 h. Potency, µM (titrated, usually from 46 µM), for the others: at the top dose activity change, negative = inhibition, most hits filed as inhibitors. hit rate 2.1% among 360,000. AID 504444; also: potency is read from the fitted curve at half-maximal effect; % is scaled to controls: 0 for no effect and ±100 for the full control effect; nearly all actives have a fitted effect of over 60% in size
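Nrf2 activity is the BugLite luminescence, read 15 min after reagent at room temperature, following CellTiter-Fluor cytotoxicity readout (30 min, 37C). Compound titrations were applied for 18-24 h to 5000 A549 ARE_Fluc cells/well in 5% FBS OPTI-MEM.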
A549 tox = kills or reduces viability of A549 cells in Nrf2 counter-screen; A549 ARE-Fluc cells, CellTiter-Fluor viability, 18-24 h; Potency, µM (titrated, usually from 46 µM), for the others: top-dose activity change, negative = cytotoxicity, actives largely listed as inhibitors; hit rate 0.16% among 390,000; AID 504648; also: potency is read from the fitted curve at half-maximal effect; % is scaled to controls: 0 for no effect and ±100 for the full control effect
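A549 ARE_Fluc cells in 5% FBS OPTI-MEM were exposed to compounds in concentration-response for 18-24 h at 37 deg C. Viability was read by CellTiter-Fluor fluorescence (Ex 405/Em 525) after 30 min, before the luciferase read.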
IL-2 act = activators of IL-2. IL-2 activation reporter assay, cell-based qHTS; stimulated with anti-CD3/CD4/CD28 beads; in transgenic mouse T cells. activation, % (series mostly up to about 46 µM). hit rate 0.065% among 360,000; in the data active = activation above about 50%; inconclusive = mostly about 30% to 49%; also: 0% is about no effect
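First, unstimulated transgenic mouse T cells were exposed to compound for 60 min. Next, anti-CD3/anti-CD4-coated beads with anti-CD28 were added. Finally, after 18 h at 37 degrees C, EGFP and DsRed were imaged.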
Nrf2 ARE act = Nrf2 pathway activation | AREc32 ARE-luciferase reporter (MCF7-derived line), luminescence, 24 h | hit rate 0.31% among 410,000 | Potency, µM (titrated, usually from 46.1 µM), for inactives: at the top dose activation, hits mostly activators; also: potency is read from the fitted curve at half-maximal effect; % of control where 0% means no effect; nearly all actives have a fitted effect of over 65% in size
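Nrf2 activation is followed as ARE-luciferase induction in the AREc32 line after one day of compound treatment; luminescence is read with Steady-Glo.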
Active calls of the source: *; ? = inconclusive; . = no result given; ! = a repeat was not active; [ ] = dose if it differs, or a comment. A selection: hits, their analogues and other compounds. The true share with any hit is near 2.3%. Unless noted, calls follow the shape of the dose curve; as a rule, active = well fitted curve in the direction sought with a large enough effect; inconclusive = small, poorly fitted or top-dose-only effect, or another doubt; inactive = no such curve, though single readings can be large; an effect the other way counts as inactive or inconclusive.

SMILES | Nrf2 inh | A549 tox | IL-2 act | Nrf2 ARE act
O=C1C(NS(=O)(=O)c2cccs2)=C(N2CCN(c3cccc(Cl)c3)CC2)C(=O)c2ccccc21 | 20.6µM* | ? | 0.6 | 8.6%
Cc1ccccc1C(=O)NNC(=S)NC(=O)c1ccc(Cl)cc1Cl | 23.1µM* | ? | -0.9 | 1.6%
O=C(CSc1ncc(-c2ccc(F)cc2)n1Cc1ccco1)Nc1nccs1 | -9.6% | -2.5% | 0.7 | -0.1%
COc1cccc(Cl)c1NC(=O)N1CCN(c2cc(C)nc3ccccc23)CC1 | 23.1µM* | ? | -0.4 | 3.8%
CC1Sc2ccc(S(=O)(=O)N3CCN(c4cccc(Cl)c4)CC3)cc2NC1=O (stereo not given) | -5.7% | -3.3% | 1.3 | 0.6%
COC(=O)C1=C(C)NC(=S)N(C(C)=O)C1c1ccc(OC)c(OC)c1 (stereo not given) | 14.6µM* | -12.9% | -1.8 | 0.2%
CCOC(=O)c1cccc(NC(=O)Nc2cc(OC)ccc2OC)c1 | 20.6µM* | -7.6% | -4.2 | 2.7%
CC1CCC2(CC1)NC(=O)N(CC(=O)N(Cc1ccccc1)C(C)(C)C)C2=O (stereo not given) | 3.6% | 7.7% | 1.9 | -0.6%
Cc1nnc(N2CCN(c3cccc(C(F)(F)F)c3)CC2)c2c1nnn2Cc1ccccc1 | ? | -0.4% | . | 0.2%
Cc1ccc(CSC2=Nc3ccccc3C3=NC(CCC(=O)N4CCN(c5ccccc5)CC4)C(=O)N23)cc1 (stereo not given) | -2.4% | ? | . | 2.8%
CCOC(=O)C1=C(CCl)NC(=O)NC1c1ccc2c(c1)OCO2 (stereo not given) | 14.6µM* | -18.0% | -0.5 | 20.7%
COc1ccccc1C(=O)Nc1ccc(S(=O)(=O)N2CCC(C)CC2)cc1 | 23.1µM* | -17.4% | -2.9 | -0.1%
O=C(CCl)N1N=C(c2ccco2)CC1c1ccco1 (stereo not given) | 16.6% | 1.1% | -0.8 | 15.8µM*
Cc1oc(-c2cccc3ccccc23)nc1CN1CCN(c2ncnc3ccccc23)CC1 | 18.4µM* | ? | -0.9 | 0.0%
c1ccc(N(c2ccccc2)c2nc(N3CCCC3)nc(-n3ccnc3)n2)cc1 | 23.1µM* | ? | -3.3 | -0.9%
CCc1ccccc1NC(=O)Cn1ccn(Cc2ccccc2)c(=O)c1=O | ? | ? | . | -1.3%
CC1CCN(C(=O)c2cc(-c3ccc(Cl)cc3)on2)CC1 | ? | 1.1% | . | 4.8%
Cc1ccc(C)c(NC(=O)c2cnn(-c3cccc(F)c3)c2C2CCN(C(=O)OC(C)(C)C)CC2)c1 | ? | 1.8% | . | -1.4%
O=C(OCC(=O)N1CCC(c2ccccc2)=N1)c1ccc([N+](=O)[O-])s1 | 23.1µM* | ? | -1.2 | 13.3%
CCOC(=O)Cc1csc(N/N=C/c2cccc([N+](=O)[O-])c2)n1 | -11.7% | -1.1% | 0.5 | 0.2%
O=C(/C=C/c1ccc(-c2ccccc2[N+](=O)[O-])o1)c1ccc(Br)cc1 | -7.5% | -0.4% | 1.6 | 2.51µM*
O=C(NC(=S)Nc1cc(C(F)(F)F)ccc1Cl)c1ccccc1 | ? | 4.0% | -0.3 | 3.16µM*
O=C(CNC(=O)c1ccccc1)OCC(=O)c1cccc2ccccc12 | 5.5% | 0.5% | . | .
Nc1c(-c2ccccc2)cc[nH]c1=O | -4.2% | -0.9% | . | .
Cc1ccc(-c2csc(=S)n2CC(=O)OCC(=O)NCc2ccco2)cc1 | 18.4µM* | -19.2% | -1.2 | 16.1%
SMILES | Nrf2 inh | A549 tox | IL-2 act | Nrf2 ARE act
FC(F)(F)c1cccc(-n2cc(-c3ccccc3)c3c(N4CCCCC4)ncnc32)c1 | . | 13.7% | . | -0.2%
O=c1cc(-c2ccncc2)oc2c1ccc1ccccc12 | 18.4µM* | -14.3% | 0.9 | 3.4%
CN(CCOc1ccccc1)CC(=O)Nc1cc([N+](=O)[O-])ccc1Cl | 16.4µM* | -8.5% | 2.8 | -0.3%
COc1ccccc1C(=O)Nc1ccc(S(=O)(=O)N2CCCCC2c2cccnc2)cc1 (stereo not given) | 16.4µM* | -19.6% | -2.6 | 1.3%
Cc1cccc(C)c1NC(=O)C(Cl)=C(Cl)Cl | 25.6% | 0.8% | -1.9 | 11.2µM*
Cc1ccc(NS(=O)(=O)c2ccc3c(c2)CC(C)N3C(=O)C2CCC2)cc1Cl (stereo not given) | 20.6µM* | -16.4% | . | 1.7%
Cc1nc(-c2ccc(NC(=O)c3ccco3)cc2)cs1 | 7.31µM* | 3.1% | 2.6 | -2.6%
COc1ccc(C(=O)N2CCN(c3nc4ccccc4o3)CC2)cc1OC | 18.4µM* | 1.7% | -1.4 | 0.4%
Cc1cc(/C=C2\SC(=S)NC2=O)c(C)n1-c1cccc(O)c1 | 12.1% | ? | 3.4 | 5.1%
Cc1c(C#N)c2ccccc2n1CCOc1ccccc1F | 23.1µM* | -2.1% | -1.7 | 3.9%
CC(=O)c1cccc(NC(=O)c2ccc3c(=O)n4c(nc3c2)CCCCC4)c1 | 4.2% | 0.8% | 0.7 | 3.2%
O=C(CC(c1cccs1)N1Cc2ccccc2C1=O)Nc1ccccc1F (stereo not given) | 19.6% | -0.2% | . | 2.5%
N#CC(c1ccccc1)c1ccc2c(C(F)(F)F)cc(C(F)(F)F)nc2n1 (stereo not given) | 25.9µM* | ? | -0.7 | ?
Cc1cccc(CNC(=O)c2ccc(N3Cc4ccccc4Oc4ncccc43)s2)c1 | 10.1% | -0.7% | . | -1.0%
COc1ccc(C)cc1NC(=O)c1c2c(nc3ccccc13)C(=O)N(C1CCCCC1)C2 | ? | -25.3% | . | -0.1%
Cn1cnc([N+](=O)[O-])c1S(=O)(=O)c1cccc(Cl)c1 | -17.4% | -7.7% | -0.7 | -3.0%
O=C(c1ccccc1)N(C(=O)c1ccccc1)c1ncnc2c1C(c1ccccc1)c1c(ccc3ccccc13)O2 (stereo not given) | 2.91µM*! | ? | 0.0 | 3.3%
O=C(Nc1ccccc1)c1cccc(S(=O)(=O)NCc2ccco2)c1 | 16.4µM* | ? | -2.3 | 15.2%
Cc1ccc(OCCCSc2ncccn2)cc1C | ? | -8.3% | 2.8 | 0.8%
O=C(c1ccc2ccccc2c1)C1CCCN(S(=O)(=O)c2cccnc2)C1 (stereo not given) | 20.6µM* | -12.7% | -5.5 | 5.6%
COc1ccc2nc(SCC(=O)O)nc(C)c2c1 | 22.9% | -1.3% | 4.7 | 0.3%
O=C(CN1C(=O)COc2ccc(S(=O)(=O)N3CCCCCC3)cc21)Nc1cccc(Cl)c1 | ? | 18.4µM* | . | 0.3%
COc1ccccc1S(=O)(=O)N1CCN(c2nc(-c3cccs3)nc3ccccc23)CC1 | -10.3% | 0.0% | . | .
COc1ccc(OC)c(-c2nn(-c3ccccc3)cc2C(=O)N2CCc3ccccc3C2)c1 | ? | ? | 0.4 | 4.1%
c1ccc(Cc2nc3ccccc3n2Cc2ccccc2)cc1 | -13.2% | -5.6% | -1.5 | 0.5%
COc1ccc(Cl)cc1NC(=O)c1sc2nc(C)nc(N3CCOCC3)c2c1C | 20.6µM* | -18.5% | -0.5 | 0.5%
